Measured values published in paper PMC4336329 (PLoS ONE, 2015).
Hit rate of the full screen: of about 310,000 compounds, about 14,000 (4.5%) showed an effect of 50% or more. The effect is printed as a negative number. Shown is part of a subset that was picked to be rich in strong results.

biological target: human ether-à-go-go-related gene (hERG) potassium channel (human, UniProt Q12809); experiment: primary screen, population patch clamp on CHO cells stably expressing hERG; higher = less effect of the substance
Sequence (Q12809 whole entry, looked up): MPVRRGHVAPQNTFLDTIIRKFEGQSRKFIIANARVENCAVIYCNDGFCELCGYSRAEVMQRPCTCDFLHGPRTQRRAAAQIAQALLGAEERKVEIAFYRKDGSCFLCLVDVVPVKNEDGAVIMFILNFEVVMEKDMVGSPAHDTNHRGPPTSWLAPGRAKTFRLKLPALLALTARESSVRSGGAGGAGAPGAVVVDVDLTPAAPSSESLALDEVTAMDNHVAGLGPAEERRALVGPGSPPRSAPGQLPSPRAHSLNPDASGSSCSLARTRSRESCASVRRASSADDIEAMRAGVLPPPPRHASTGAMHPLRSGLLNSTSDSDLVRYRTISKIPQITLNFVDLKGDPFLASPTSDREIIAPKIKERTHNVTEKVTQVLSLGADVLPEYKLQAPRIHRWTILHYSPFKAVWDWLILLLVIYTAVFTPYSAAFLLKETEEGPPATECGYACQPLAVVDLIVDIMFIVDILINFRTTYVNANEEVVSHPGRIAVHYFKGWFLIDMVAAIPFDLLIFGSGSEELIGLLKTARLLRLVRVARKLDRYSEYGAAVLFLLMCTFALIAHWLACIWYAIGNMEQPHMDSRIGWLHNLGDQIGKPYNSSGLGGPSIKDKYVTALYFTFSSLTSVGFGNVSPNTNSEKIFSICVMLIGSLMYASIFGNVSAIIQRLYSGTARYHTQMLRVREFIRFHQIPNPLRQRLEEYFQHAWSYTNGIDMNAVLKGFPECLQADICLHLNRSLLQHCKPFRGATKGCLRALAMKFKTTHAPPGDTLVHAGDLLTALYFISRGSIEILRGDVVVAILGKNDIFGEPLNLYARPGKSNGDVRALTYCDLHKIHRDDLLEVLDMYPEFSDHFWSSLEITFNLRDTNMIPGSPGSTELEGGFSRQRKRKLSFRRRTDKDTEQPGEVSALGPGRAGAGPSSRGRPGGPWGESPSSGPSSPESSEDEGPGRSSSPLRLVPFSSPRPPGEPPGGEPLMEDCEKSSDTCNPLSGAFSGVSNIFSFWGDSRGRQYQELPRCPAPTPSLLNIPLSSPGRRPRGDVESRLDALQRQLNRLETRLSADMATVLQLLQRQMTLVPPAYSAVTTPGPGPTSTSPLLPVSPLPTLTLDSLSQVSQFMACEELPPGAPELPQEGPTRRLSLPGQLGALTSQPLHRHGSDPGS
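Further: peak tail current of the secondary pulse compared with the same well before compound.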

Row | SMILES | hERG current change (%, negative = inhibition) at 10uM
1 | Fc1ccccc1-c1csc(=Nc2cccnc2)n1CCCn1ccnc1 | -60.1%
2 | CN1CCN(C2=NC(=O)/C(=C/c3ccccc3OS(=O)(=O)c3ccccc3)S2)CC1 | -76.1%
3 | O=c1[nH]nc(C(F)(F)F)c2nnn(Cc3ccccc3Cl)c12 | 14.1%
4 | O=C(CN1CCN(c2cccc(C(F)(F)F)c2)CC1)N(C1CC1)C1CCS(=O)(=O)C1 (centres unmarked) | -29.2%
5 | CCCc1nc2ccccc2c(C(=O)O)c1CC | 1.82%
6 | Cc1ccc2nc(SCC(=O)N3CCN(c4ccccc4)CC3)[nH]c2c1 | 1.42%
7 | C=CCn1c(COc2ccc(OC)cc2)nc2ccccc21 | -79.8%
8 | Cc1sc(NC(=O)c2cc(-c3ccc(Cl)cc3)nc3ccccc23)c(C(N)=O)c1C | 5.31%
9 | CCOC(=O)c1c(N)n(Cc2ccco2)c2nc3ccccc3nc12 | -61.9%
10 | C#CCOc1c(Cl)cc(/C=N/O)cc1OC | 4.04%
11 | C=CCOc1ccc(CN(C)CC(O)COc2cccc3ccccc23)cc1 (centres unmarked) | -23.2%
12 | C/C(=C\c1cc(C(=O)O)c(C)o1)CO | 12.9%
13 | CCNC(=O)N(CCOC)CC1CCCN(C2Cc3ccccc3C2)C1 (centres unmarked) | -22.9%
14 | COc1ccc(S(=O)(=O)NCC(=O)N(CC(=O)NCc2ccco2)Cc2ccccc2)cc1 | -10.6%
15 | COc1ccc(Nc2nc(N)nc(CSC(=S)N3CCN(C)CC3)n2)cc1 | -12.5%
16 | CC(C)C[C@H]1CN=C(Nc2ccccc2)N1CCc1ccc(F)cc1 | -62.4%
17 | Cc1ccc2nc(N(CCN(C)C)C(=O)c3ccc4c(c3)OCCO4)sc2c1.Cl | -44.6%
18 | CC(C)C1NC(=S)N(Cc2ccccc2)C1=O (centres unmarked) | 5.2%
19 | CN(Cc1ccccc1)Cc1nc2c(c(=O)n(C)c(=O)n2C)n1CCCc1ccccc1 | -50.3%
20 | CCCCOc1ccc(C(C)(O)CCN2CCOCC2)cc1 (centres unmarked) | -2.97%
21 | COCCN1CCN(Cc2nc(C3(c4ccc(C)cc4)CCCC3)no2)CC1 | -9.3%
22 | CC(=O)Nc1ccc(NC(=O)CSc2nnc(-c3cccnc3)o2)cc1 | 7.42%
23 | CS(=O)(=O)N1CCc2cc(C(=O)Nc3ccccc3)ccc21 | -1.25%

Row | SMILES | hERG current change (%, negative = inhibition) at 10uM
24 | COc1ccc(C(CNC(=O)c2cc3c(s2)CCC(C)C3)N2CCOCC2)cc1 (centres unmarked) | -54%
25 | O=C(c1ccc(N2CCCC2)c([N+](=O)[O-])c1)N1CCN(c2ccccn2)CC1 | -21.8%
26 | O=C(NCc1nc2ccccc2[nH]1)C1=C[C@H](c2ccccc2)C[C@H](OCc2ccc(CO)cc2)O1 | -13.6%
27 | COCCn1c(C(C)C)nc2oc3ccccc3c(=O)c2c1=O | 3.05%
28 | COc1cc(C(=O)NCCc2cn3ccc(C)cc3n2)cc(OC)c1OC | -27%
29 | O=C(CN1CCCC1)Nc1ccc(Oc2ccc(NC(=O)CN3CCCC3)cc2)cc1 | 17.3%
30 | COc1cc(OC)cc(C(=O)Nc2ncn[nH]2)c1 | 7.31%
31 | CCC(C)NC(=O)CSC1=Nc2ccccc2C2=NC(CCC(=O)NCc3ccco3)C(=O)N12 (centres unmarked) | -1.01%
32 | CCCOc1ccc(-c2c(C(=O)N/N=C(\C)c3ccco3)nnn2-c2nonc2N)cc1 | 22.5%
33 | COc1ccc(N(CC(=O)Nc2ccc(C)cn2)S(=O)(=O)c2c(C)noc2C)cc1 | -24.8%
34 | CC(OCC(O)CNCC1COc2ccccc2O1)c1ccc(Cl)cc1 (centres unmarked) | -22.7%
35 | Cc1cc(C)nc(SCCn2c(N3CCCCC3)nc3c2c(=O)n(C)c(=O)n3C)n1 | -4.05%
36 | Cc1ccc(-c2cn(C[C@H]3CC[C@@H]([C@@H]4CC[C@H](Cn5cc(-c6ccc(C)cc6)nn5)O4)O3)nn2)cc1 | -7.99%
37 | O=C(CN1CCCC1)Nc1c2c(nc3ccccc13)N(Cc1ccccc1)CC2.O=C(O)C(=O)O | 6.05%
38 | COc1cc2c(cc1OC)C(C(=O)N1CCN(c3ccccn3)CC1)C(c1cccs1)N(C)C2=O (centres unmarked) | -38%
39 | CC(Oc1ccc(Cl)cc1)C(=O)NCCCn1ccnc1 (centres unmarked) | -7.09%
40 | CCc1nc(CN2CCN(c3ccc(C(F)(F)F)cn3)CC2)c(C)[nH]1 | -55.6%
41 | CCN1CCN(S(=O)(=O)c2ccc(Cl)c(C(=O)N(C)Cc3ccc(Cl)cc3Cl)c2)CC1 | -9.34%
42 | CCCCc1ncc(CN2CCN(Cc3ccc(C)cc3)C(CCO)C2)[nH]1 (centres unmarked) | -57.9%
43 | Cc1cc2c(=O)n(CC(=O)N3CCN(c4ccc(F)cc4)CC3)cnc2s1 | -12.4%
44 | CN(C)CCCNc1oc(-c2ccccc2Cl)nc1S(=O)(=O)c1ccccc1 | -43.3%
45 | Cc1ccc(C(=O)OCC(=O)N(C)c2ccccc2)cc1C | -9.59%
46 | O=C1C2CC=C(Cl)CC2C(=O)N1CCC[n+]1cccc2ccccc21 (centres unmarked) | 8.95%

Row | SMILES | hERG current change (%, negative = inhibition) at 10uM
47 | COC(=O)C1=C(C)OC(N)=C(C#N)C1c1cc2cccc(C)c2nc1Cl (centres unmarked) | -5.39%
48 | CCn1c(COc2ccc(Cl)cc2)nnc1SCc1nc2ccccc2[nH]1 | -17.7%
49 | CN(C)c1ccc(C(CC(=O)O)C(=O)O)cc1 (centres unmarked) | 14.4%
50 | CN(C)NC(=S)Nc1ccc(S(=O)(=O)N2CCCCC2)cc1 | -5.26%
51 | CCc1cc(C(=O)NNC(=S)Nc2cccc(C)c2)cs1 | 3.09%
52 | CC(=O)N1N=C(c2cccnc2)OC1c1ccc(C(C)C)cc1 (centres unmarked) | -30.1%
53 | CN(CCC1CCOCC1)C(=O)C1CCC(=O)N(CCc2ccccc2)C1 (centres unmarked) | -15.1%
54 | O=C(NCCN1CCN(c2ccccc2)CC1)C1(S(=O)(=O)c2ccc(Cl)cc2)CC1 | -50.2%
55 | Cn1c(=O)c(=O)n(C)c2cc(S(=O)(=O)CCC(=O)NCc3ccccc3)ccc21 | 20%
56 | CC(NCc1ccc(OCC(N)=O)cc1)C12CC3CC(CC(C3)C1)C2.Cl (centres unmarked) | -11.2%
57 | CCOc1ccccc1NC(=O)Nc1cc(S(=O)(=O)N(C)C)ccc1C | 15%
58 | Cc1ccc(NC(=S)NNC(=S)NC2CCCCC2)cc1 | 21%
59 | CCN1CCN(c2ccc(S(=O)(=O)N3CCCCC3)cc2NC(=O)COc2ccccc2)CC1 | -66.6%
60 | CN(C)c1ccc(/C=C/c2ccc3ccccc3[n+]2C)cc1.[I-] | -59.9%
61 | CCOc1cc(C#N)ccc1OCC(=O)N1CCc2ccccc2C1 | -40.7%
62 | Nc1cc(=O)[nH]c(SCC(=O)NCC2CCCO2)n1 (centres unmarked) | 1.45%
63 | O=C(c1ccc(-c2ccccc2)cc1)N1CCN(c2ccccc2F)CC1 | 7.96%
64 | COc1cc(/C=C(\C#N)c2nn(CCO)c(N)c2C#N)cc(OC)c1OC | 12.5%
65 | O=C(N/N=C/c1c[nH]c2ccc(Br)cc12)c1ccn(Cc2ccc(Cl)cc2Cl)n1 | 6.95%
66 | COc1ccc(/C=C(\NC(=O)c2ccccc2)C(=O)NCCC(=O)O)cc1 | 26.3%
67 | CCCN(CCC)CCNC(=O)c1cc2c(-c3ccccc3F)nn(C)c2s1 | -47.2%
68 | CCOC(=O)c1c(C)[nH]c(C)c1C(=O)CSc1ncccn1 | -2.23%
69 | COc1ccc(OC)c2sc(N3CCN(C(=O)c4ccc([N+](=O)[O-])s4)CC3)nc12 | -41.9%

Row | SMILES | hERG current change (%, negative = inhibition) at 10uM
70 | Cc1ccc(Cn2c(=N)c(C#N)cc3c(=O)n4cccc(C)c4nc32)cc1 | -13%
71 | CCC(Sc1nc(N)c(NC(=O)c2ccc(Br)o2)c(=O)[nH]1)C(=O)O (centres unmarked) | 15.4%
72 | CN(C)CCCN(C(=O)c1ccc(S(=O)(=O)N2CCc3ccccc32)cc1)c1nc2ccc(F)cc2s1.Cl | -13.7%
73 | Cc1c(N2C(=O)/C(=C\C3CC=CCC3)SC2=S)c(=O)n(-c2ccccc2)n1C (centres unmarked) | -6.68%
74 | O=S(=O)(Cc1ccccc1)N1CCN(C/C=C/c2ccccc2)CC1 | -5.88%
75 | O=C(c1ccc(-c2ccc(Cl)cc2)o1)N1CCN(c2ccc([N+](=O)[O-])cc2Cl)CC1 | 3.9%
76 | COc1ccccc1Nc1nn2c(=O)c3ccc(C(=O)N4CCCCC4)cc3nc2s1 | 3.25%
77 | O=C(NCc1ccco1)C1CCN(c2nc3ccccc3n2Cc2ccccc2F)CC1 | -66.2%
78 | COc1ccc(C(=O)ON=C2CCN(c3ccc([N+](=O)[O-])cc3)CC2)cc1 | -68.5%
79 | Cl.Cn1c(=N)n(CC(O)c2cccs2)c2ccccc21 (centres unmarked) | -39.9%
80 | CC(C)(C)c1csc(NC(=O)c2c(F)c(F)c(F)c(F)c2F)n1 | -63.9%
81 | COCC1CCN(Cc2cn(Cc3ccccc3)nc2-c2cc3ccccc3o2)CC1 | -76.6%
82 | CC(C)(C)CC(C)(C)NCC(O)COCCOc1ccc(Br)cc1.Cl (centres unmarked) | -32.8%
83 | COc1cccc(OC)c1OCC(O)CN1CCN(c2ccccc2)CC1.Cl (centres unmarked) | -33.3%
84 | COc1ccc(C2C(C(=O)c3cccs3)=C(O)C(=O)N2Cc2cccnc2)cc1OC (centres unmarked) | 5.03%
85 | CCOC(=O)c1nn(-c2ccc(Cl)cc2)c(=O)c(C#N)c1C | 5.94%
86 | COc1ccc([C@H]2CC(=O)C=C(c3cccc4c3Oc3ccccc3S4)C2)cc1 | -28.4%
87 | N#Cc1ccccc1Sc1ccccc1C(=O)Nc1ccccc1 | 0.339%
88 | O=C(NCCc1ccccc1F)C1CCC(=O)N(CCCN2CCCC2=O)C1 (centres unmarked) | -7.84%
89 | CCOC(=O)CC(NCc1ccc(OC)c(OCC)c1)c1ccc(C)cc1.Cl (centres unmarked) | -39%
90 | Cc1sc2ncnc(NCC3(N4CCOCC4)CCCCC3)c2c1C | -71.1%
91 | COc1ccccc1-c1cnn2c(N3CCOCC3)cc(C)nc12 | 23.9%
92 | COc1ccc(C)cc1NC(=O)CNc1ccccc1CN(C)C1CCCCC1 | -19.6%
